# From PubChem BioAssay
# Pf Dd2 growth – Plasmodium falciparum Dd2 growth inhibition; P. falciparum Dd2 growth, SYBR Green, 72 h; 4.3% of 120,000 active; Potency, µM (series often up to 28.9 µM), for inactives: at the highest dose activity, negative = inhibition, actives largely listed as inhibitors; active = well fitted inhibition curve with a large enough effect;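 also: plate controls were DMSO vehicle for no effect and reference drug for full effect; nearly all actives have a fitted effect of over 65% in size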
#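 Readout: SYBR Green fluorescence, 485 nm excitation, 535 nm emission, after ~16 h lysis at 37C. Before that, Dd2-infected red cells (2.5% hematocrit) grew 72 h with compound, 29 uM top final concentration.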
# Active calls of the source: *; i = inactive; [ ] = dose if it differs, or a comment. Only a selection was taken, and hits are over-represented in it overall. Potency is read from the fitted curve at half-maximal effect.
SMILES,Pf Dd2 growth
COc1cccc(CN2CCCN(Cc3ccncc3)C(c3ccccc3)CC(=O)NCC2)c1 (configuration not stated),1.4µM*
Cc1c(Cl)cccc1-n1ncc(C(=O)N2CCC(C)CC2)c1C1CCN(C(=O)OC(C)(C)C)CC1,11µM*
CC(=O)N1CCC(NC[C@H]2O[C@@H]3C[C@@H](CC(=O)N4CCOCC4)O[C@@H]3[C@@H]2O)CC1,12%[44.1 µM]
COCC(=O)Nc1ccc(-c2noc([C@@H]3CCCN3Cc3ncc[nH]3)n2)cn1,-23%[44.1 µM]
COc1cc(NC(=O)N2CCCC2c2nncn2C2CCCC2)cc(OC)c1 (configuration not stated),-7%
O=C(Nc1cccc(C(F)(F)F)c1)N[C@H]1CO[C@H]2[C@@H]1OC[C@H]2OC(=O)Nc1ccccc1,-27%
COCC1CN(C)CC12CCN(Cc1ccc(OC)cc1)CC2 (configuration not stated),i
Cc1ccc(C(C(=O)NCc2cc(=O)[nH]cn2)N(C)C)cc1 (configuration not stated),-9%
Cc1ccc(OCCn2cc(C(=O)c3cccs3)c3ccccc32)cc1,4µM*
Cc1cccc(-c2nc3c4ccccc4nc(N4CCN(c5ccc(F)cc5)CC4)n3n2)c1,-3%
COc1cccc(CC(=O)N2CCC3(CC2)CC(Cc2nc(-c4cccnc4)no2)CCO3)c1 (configuration not stated),8.9µM*
O=C(Nc1ccc(Cl)cc1)N1CCn2c(nnc2-c2ccccc2)C1,-22%
CCC(=O)N1CCC2(CC1)OCC(C(=O)NCC(C)C)N2C(=O)c1cccc(OC)c1 (configuration not stated),9%
Cc1ccc(NC(=O)/C=C/c2ccccc2Cl)cc1Cl,2.8µM*
CSc1ccc(-c2ccc3c(c2)C(=O)N2CCN(C(=O)CC(C)(C)C)C[C@@H]2C(=O)N3)cc1,5.6µM*
COCC1CN(C2CCC2)CC12CCN(S(=O)(=O)c1cnc[nH]1)CC2 (configuration not stated),-1%
Fc1ccc(CNC2(Cc3cc(-c4ccccc4)on3)COC2)cc1,-11%[44.1 µM]
COc1ccc(NC2CCCN(C(=O)CCCS(N)(=O)=O)C2)cc1 (configuration not stated),-4%
COC1CCOC2(CCN(C(=O)Nc3ccccc3F)CC2)C1 (configuration not stated),9%
OCc1cc(CC2(NCC3CC3)COC2)no1,2%[44.1 µM]
COCCC1(NC(=O)c2ccccc2)CCN(Cc2cn[nH]c2-c2cccs2)CC1,8.9µM*
c1ccc(-c2cnc(Nc3cncnc3)c3c2CCO3)cc1,-12%[44.1 µM]
CC1(c2ccccc2)N(Cc2ccccc2F)C(=O)OC12CCN(Cc1ccc(C#N)cc1)CC2 (configuration not stated),-23%
COc1ccccc1C(=O)Nc1ccc([C@H]2OCC(=O)N(Cc3ccccc3)[C@@H]2CO)cc1,-9%
CC(=O)NC1(C)CCN(Cc2cnc(-c3cccc(C(F)(F)F)c3)s2)CC1,i
SMILES,Pf Dd2 growth
COc1ccc(Nc2ncnc3sc4c(c23)CCCC4)cc1,4%
CNC(=O)N1CCC(C2CCN(C(=O)CCc3cccc(OC)c3)C2)CC1 (configuration not stated),-23%
Cc1ccccc1NS(=O)(=O)C1CCS(=O)(=O)C1 (configuration not stated),0%
Cc1cccc(C(=O)NCCC2CCN(C(=O)Nc3ccc(F)cc3)CC2)c1,-18%
CCOc1ccc(-n2c(C)nc3cc(C(=O)NCCC4=CCCCC4)ccc32)cc1,-7%
COCCNC(=O)[C@H]1C[C@H](Oc2ccccc2)CN1C(=O)NCC(C)C,33%
Cc1ccc(C(C)CCN2CCC(N3CCC(C(=O)NC4CC4)CC3)CC2)o1 (configuration not stated),-13%
COCc1nc(C2CCCN(C(=O)c3ccncc3)C2)no1 (configuration not stated),12%
COc1ccc(C(=O)Nc2nc3n(n2)C(c2ccc(F)cc2)C=C(c2ccc(Cl)cc2)N3)cc1 (configuration not stated),5µM*
COc1ccccc1CCN1CCCC(CN(C)C(=O)CN2C(=O)CNC2=O)C1 (configuration not stated),5%
Cc1cc(C(=O)N2CCC(=O)N(Cc3ccc(F)cc3)C(C(C)C)C2)n[nH]1 (configuration not stated),-26%
CS(=O)(=O)N(C1CC1)C1CCOC2(CCN(C(=O)COc3ccccc3)CC2)C1 (configuration not stated),i
COCCNC(=O)[C@@H]1C[C@H](Oc2ccccc2)CN1C(=O)c1sc(C)nc1C,17%
Cc1ncoc1C(=O)N1CCCC1C(=O)Nc1cccc(-c2ccc(F)cc2)c1 (configuration not stated),-12%
CC(C)N1C[C@H](C(=O)NCCCc2ccccc2)[C@H](C(=O)O)C1,-3%
Cc1ccc(NS(=O)(=O)c2ccc3[nH]c(=O)ccc3c2)cc1N(C)C,-16%
COC(=O)c1ccc2nc(C[C@@H]3C[C@@H](C(C)C)[C@H](CNC(=O)c4ccccc4)C=C3C)[nH]c2c1,8.9µM*
O=C(c1cc(F)ccc1F)N1CCN(c2nnc3ccc(Cl)cn23)CC1,i
COCC1CN(C(=O)c2ccc(C)c(C)c2)CC12CCNCC2 (configuration not stated),53%
Cc1cc(C)n2nc(C(=O)N[C@H](c3ccccn3)C3CC(O)C3)nc2n1 (some centres not stated),-10%
Cc1ccc(OCc2nc(C3CN(C(=O)c4cc5ccccc5[nH]4)C3)no2)cc1,-2%
COc1ccc(C(=O)NC2CCN(c3cc(C(F)(F)F)nc(C)n3)CC2)c(C)c1,-3%
Cc1ccc(C)c(N2CCN(C(=O)c3ccc4c(c3)N(Cc3ccc(F)cc3)C(=O)c3ccccc3S4=O)CC2)c1 (configuration not stated),-16%
CNC(=O)[C@@H]1C[C@H](Oc2ccccc2)CN1C(=O)Cn1c(=O)oc2ccccc21,-17%
COC1CCOC2(CCN(C(=O)CCc3ccccc3)CC2)C1 (configuration not stated),-1%
SMILES,Pf Dd2 growth
O=C(c1ccc(-n2cnnn2)cc1O)N1CCCC(CCc2ccc(F)cc2)C1 (configuration not stated),13µM*
Cc1oc2ccn(Cc3cccc(F)c3)c(=O)c2c1C(=O)NCc1ccccc1,i
CC(C)N[C@H]1C[C@@H](Cc2cc(CCO)on2)C1(C)C,-9%[44.1 µM]
Cc1nc(-c2c3n(c(=O)n(CC(=O)Nc4cccc(F)c4)c2=O)CCCC3)no1,26%
COc1ccc(N2CC3CCC(C2)N3Cc2ccccc2)cc1,-11%
O=C(NC1CCCCC1)N1CCC(N2C(=O)C3(CCCCC3)C2c2ccncc2)CC1 (configuration not stated),5µM*
Cn1cccc1CN1CCC2(CC1)C(=O)NCN2Cc1ccc(Cl)cc1,1%
CCOc1ccc(CCNC(=O)c2ccc(-n3c(C)cc4c3CCC(C)C4)cc2)cc1OCC (configuration not stated),8.9µM*
COc1ccccc1CN1CC[C@H](c2nc3ccc(C(F)(F)F)cc3[nH]2)C1,8.9µM*
CCN1CCCC1CNC(=O)Cn1nc2c(cc1=O)CCCC2 (configuration not stated),-2%
CC(=O)NCC(=O)N1CCCC(C(=O)Nc2cccc(-c3ccc(F)cc3)c2)C1 (configuration not stated),-16%
